Assay [1] has as its target Cytochrome P450 3A4 (Homo sapiens) (UniProt P08684). In words: qHTS Assay for Inhibitors and Substrates of Cytochrome P450 3A4 (AID 884). Further: nearly all actives have a fitted effect of over 50% in size. Further: potency means the concentration at half of the fitted maximal effect. Summed up:
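Luminescent readout of luciferin produced by CYP3A4 (20 nM) dealkylation of Luciferin-PPXE, 25 uM (its KM). NADPH-driven reaction ran 60 min at RT after 10 min compound preincubation; data scaled to 57 uM ketoconazole as 100% inhibition.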
(In general: In qHTS, concentration-response curves come from the screen itself.)

Assay [2] in a line: Cell Viability - LYMP2-001 (AID 921).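 Further: series mostly up to about 92 µM; 0% = DMSO only and full inhibition = tetraoctylammonium bromide control wells; nearly all actives have a fitted effect of over 70% in size.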 The procedure, abridged: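 Steps: seed 2500 lymphoblastoid cells/well; 5 hr, 37 C; add compound; 24 hr, 37 C; CellTiter-Glo reagent, 30 min room temperature; read luminescence. Concentration-response modeled by Hill equation for AC50.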
Assay [3] in a line: MultiTox-Fluor Cytotoxicity Assay - LYMP1-001 - Live Cells (AID 947).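 Further: 0% = DMSO only and full inhibition = tetraoctylammonium bromide control.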
A short description of assay [4]: Cell Viability - LYMP2-010 (AID 981).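 Further: cells exposed to compound for 24 hours at 37 °C; on the % scale 0 is the no-effect control and ±100 the full control effect; nearly all actives have a fitted effect of over 55% in size.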 The procedure, abridged:
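qHTS cytotoxicity, 1536-well: 2500 cells/well, 5 hr settle, 24 hr compound at 37 C, CellTiter-Glo 30 min RT, luminescence read. Decrease in ATP = toxicity; AC50 via standard Hill equation. Positive control tetraoctylammonium bromide.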

Assay [5] in a line: Cell Viability - LYMP2-012 (AID 982).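 Further: cellular ATP by luciferase luminescence where a drop means cytotoxicity; cells exposed to compound for one day before reading; 0% = DMSO only and full loss = 92 µM tetraoctylammonium bromide; nearly all actives have a fitted effect of over 55% in size.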
Assay [6] can be described thus: Cell Viability - LYMP2-016 (AID 984).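 Further: cells exposed to compound for 24 hours at 37 °C; on the % scale 0 is the no-effect control and ±100 the full control effect; nearly all actives have a fitted effect of over 55% in size.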 The procedure, abridged:
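Cells were seeded at 2500 per well and rested 5 hr before a 24 hr compound exposure at 37 C. Viability was then gauged as cellular ATP by luciferase luminescence, with AC50 values fitted to the Hill equation.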

A short description of assay [7]: Cell Viability - LYMP2-024 (AID 988).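 Further: plate controls were DMSO only for no effect and 92 µM tetraoctylammonium bromide for full effect; nearly all actives have a fitted effect of over 60% in size.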 The procedure, abridged:
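ATP-based luminescence (CellTiter-Glo, 30 min RT) after 24 h compound exposure at 37 C of 2500 lymphoblastoid cells/well; decrease in ATP taken as cytotoxicity. qHTS concentration-response fitted to standard Hill equation for AC50.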

In assay [8] the target is Estrogen receptor (Homo sapiens) (UniProt P03372). In words: qHTS assay for small molecule antagonists of estrogen receptor alpha signaling (AID 588513; active means well fitted curve in the direction sought with a large enough effect in the signal ratio, with a control signal flat, not every such curve was filed as active; the % refers to the signal ratio; further: on the % scale 0 is the no-effect control and ±100 the full control effect). Summed up:
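Fluorescence from CCF4 substrate after 2 h at room temperature gave reporter activity; cells had been exposed to compound and 0.5nM 17-beta-estradiol for 18 h at 37 C. Hill-equation fitting yielded IC50 and maximal response.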

Assay [9] addresses Glucocorticoid receptor (Homo sapiens) (UniProt P04150). Put plainly: qHTS assay for small molecule agonists of glucocorticoid receptor signaling (AID 588532; active means well fitted curve in the direction sought with a large enough effect in the signal ratio, with a control signal flat; the % refers to the signal ratio;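 further: 100% = dexamethasone at 0.1 µM and 0% = DMSO only wells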). The following applies: HeLa MMTV-bla, beta-lactamase ratio, agonist, 18 h; hits give high values; percent of dexamethasone control, DMSO zero. The procedure, abridged: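 MMTV-bla HeLa beta-lactamase reporter cells in 1% charcoal/dextran FBS medium, compounds up to 92 uM for 18 h at 37 C, CCF4 readout; normalized to 0.1 uM dexamethasone (100%), EC50 and efficacy from Hill fits.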

For assay [10] the target is unchanged. Put plainly: qHTS assay for small molecule antagonists of glucocorticoid receptor signaling (AID 588533; active means well fitted inhibition curve with a large enough effect in the signal ratio, with a control signal flat, not every such curve was filed as active; the % refers to the signal ratio;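 further: cells stimulated with 2 nM dexamethasone as agonist; on the % scale 0 is the no-effect control and ±100 the full control effect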). Summed up: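 Antagonist-mode qHTS: compound titrations added to GRE-bla HeLa cells, then dexamethasone 2 nM final; 18 h, 37 C. CCF4 FRET fluorescence normalized to dexamethasone and DMSO; IC50 from Hill fit.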
Assay [11] deals with Peroxisome proliferator-activated receptor gamma (Homo sapiens) (UniProt P37231). Put plainly: qHTS assay for small molecule agonists of peroxisome proliferator-activated receptor gamma signaling (AID 588536; active means well fitted curve in the direction sought with a large enough effect in the signal ratio, with a control signal flat, not every such curve was filed as active; the % refers to the signal ratio;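 further: 0% = DMSO basal wells and 100% = rosiglitazone at 2 µM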). The procedure, abridged:
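Using GeneBLAzer HEK293 cells, response was quantified by CCF4 fluorescence and normalized between basal DMSO (0%) and rosiglitazone 2 uM (100%); curves yielded half-maximal stimulation concentration and efficacy.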

The target in assay [12] is Retinoic acid receptor RXR-alpha (Homo sapiens) (UniProt P19793). In words: qHTS assay for small molecule agonists of retinoid X receptor alpha signaling (AID 588544; calls by dose curve;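 further: 0% = DMSO basal wells and 100% = reference agonist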).
The target of assay [13] is Thyroid hormone receptor beta (Homo sapiens) (UniProt P10828). Put plainly: qHTS assay for small molecule antagonists of thyroid hormone receptor beta signaling (AID 588547; active means well fitted inhibition curve with a large enough effect in the signal ratio, with a control signal flat, not every such curve was filed as active; the % refers to the signal ratio;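 further: cells stimulated with 0.4 nM T3 agonist during compound exposure; series mostly up to about 77 µM; on the % scale 0 is the no-effect control and ±100 the full control effect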). Conditions: TR-UAS-bla HEK293, beta-lactamase ratio, antagonist mode, 18 h. Summed up:
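TR-UAS-bla GripTite HEK293 cells in 2% charcoal/dextran FBS medium; compounds 0.59 nM to 92 uM with T3 at 0.4nM final, 18 h at 37 C. Beta-lactamase read by CCF4 fluorescence (460/530 nm); Hill fits gave IC50 and efficacy.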

Assay [14] is described as follows: qHTS assay for small molecule activators of the p53 signaling pathway (AID 651743; active means well fitted activation curve with a large enough effect in the signal ratio, not every such curve was filed as active; the % refers to the signal ratio; further: series mostly up to about 92 µM; % of control where 0% means no effect). The following applies: HCT-116 p53RE-bla, beta-lactamase FRET ratio, 16 h; activation: hits give high values. The procedure, abridged: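 Reporter: beta-lactamase driven by p53 response elements, stably integrated in HCT-116 cells. Cells seeded at 4,000/well, 5 h preincubation, compound (DMSO) 16 h at 37 C; B/G FRET substrate 2 h RT; fluorescence intensity read.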

Assay [15] addresses Tumor necrosis factor (Homo sapiens) (UniProt P01375). In words: qHTS assay to identify small molecules that stimulate Tumor Necrosis Factor-alpha (TNF-alpha) secretion (AID 651757; active means well fitted curve in the direction sought with a large enough effect in the signal ratio; the % refers to the signal ratio; further: 0% is about no effect). Summed up: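 THP-1 cells, 3000/well; compound 17 hrs, 37 C; add cryptate/XL665 anti-TNF-alpha antibody pair; 3 hr RT; TR-FRET (HTRF) read of secreted TNF-alpha. Quantitative HTS format.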
A short description of assay [16]: qHTS assay for environmental chemicals that activate the Aryl hydrocarbon Receptor (AhR) signaling pathway (AID 651777). Further: % of control where 0% means no effect; nearly all actives have a fitted effect of over 15% in size. The following applies: 1A2-DRE human hepatoma cells, luciferase, 24 h; activation: hits give high values. Summed up: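 Following a 24 hr incubation with test chemicals at 37 C and 5% CO2, 1A2-DRE human hepatoma cells received One-Glo reagent; after 30 min at room temperature, luciferase output reflected CYP1A2 induction via AhR.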

In assay [17] the target is Nuclear receptor ROR-gamma (Homo sapiens) (UniProt P51449). In words: qHTS assay for small molecule antagonists of the retinoid-related orphan receptor gamma (ROR-gamma) signaling pathway (AID 651802).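 Further: CHO cells with doxycycline-induced ROR-gamma expression; luciferase reporter luminescence driven by ROR response element; series mostly up to about 92 µM; on the % scale 0 is the no-effect control and ±100 the full control effect; nearly all actives have a fitted effect of over 60% in size.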 Summed up: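 Luciferase read-out: ONE-Glo luminescence after 30 min at room temperature, following 16hr doxycycline induction at 37C, 5% CO2 of CHO cells with TET-inducible ROR and RORE-LUC reporter; decreased luminescence = reduced reporter activity.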

Assay [18] is described as follows: qHTS assay for small molecule antagonists of the retinoid-related orphan receptor gamma (ROR-gamma) signaling pathway - cell viability counter screen (AID 720652; active means well fitted curve in the direction sought with a large enough effect in the repeat runs; an effect the other way counts as inactive or inconclusive;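 further: CHO reporter cells with doxycycline-induced ROR-gamma expression; series mostly up to about 92 µM; compound exposure lasted 16 hr before ATP read; on the % scale 0 is the no-effect control and ±100 the full control effect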). Summed up:
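CHO RORE-LUC/TET-ROR line, 1,000 cells/well, 37 C 5% CO2 5 hr; cpd or DMSO + doxycycline induction, 16 hr. CellTiter-Glo, 30 min RT, luminescence = ATP content.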

Assay [19] concerns the target Nuclear receptor subfamily 1 group I member 2 (Rattus norvegicus) (UniProt Q9R1A7). Put plainly: qHTS assay for small molecule activators of the rat pregnane X receptor (rPXR) signaling pathway (AID 651751; call rule not given here; further: 0% is about no effect). Conditions: rPXR reporter cells, luciferase (One-Glo), 24 h.
Assay [20] deals with Estrogen receptor (Homo sapiens) (UniProt P03372). In words: qHTS assay for small molecule agonists of estrogen receptor alpha signaling (AID 588514; calls by dose curve;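 further: 0% = vehicle only and 100% = reference agonist; nearly all actives have a fitted effect of over 70% in size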). Summed up: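 Read-out: CCF4 fluorescence from a beta-lactamase reporter in ER-alpha-UAS-bla HEK 293 cells after 18 hrs of compound exposure at 37 C. Normalized to 20 nM 17-beta-estradiol (100%) and DMSO (0%).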

Where “and” joins values, the source holds several entries; their conditions need not be identical. Equal values may be shown once. Unmarked numbers belong to inactive results. Results filed as inconclusive are left out. Calls of active or inactive are those of the source. Unless noted, the call rests on the fitted dose curve; in most records, active means well fitted curve in the direction sought with a large enough effect; inconclusive means small, poorly fitted or top-dose-only effect, or another doubt; inactive means no such curve, though single readings can be large; an effect the other way counts as inactive or inconclusive.

Chain of Tumor necrosis factor (Homo sapiens) (P01375 whole entry, looked up): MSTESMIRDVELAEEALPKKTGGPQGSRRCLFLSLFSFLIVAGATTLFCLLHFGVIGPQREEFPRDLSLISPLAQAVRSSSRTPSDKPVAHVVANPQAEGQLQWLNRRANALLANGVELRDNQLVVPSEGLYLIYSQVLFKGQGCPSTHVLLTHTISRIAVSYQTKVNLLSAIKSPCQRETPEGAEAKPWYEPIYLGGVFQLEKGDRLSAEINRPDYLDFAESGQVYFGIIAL
Chain of Retinoic acid receptor RXR-alpha (Homo sapiens) (P19793 whole entry, looked up): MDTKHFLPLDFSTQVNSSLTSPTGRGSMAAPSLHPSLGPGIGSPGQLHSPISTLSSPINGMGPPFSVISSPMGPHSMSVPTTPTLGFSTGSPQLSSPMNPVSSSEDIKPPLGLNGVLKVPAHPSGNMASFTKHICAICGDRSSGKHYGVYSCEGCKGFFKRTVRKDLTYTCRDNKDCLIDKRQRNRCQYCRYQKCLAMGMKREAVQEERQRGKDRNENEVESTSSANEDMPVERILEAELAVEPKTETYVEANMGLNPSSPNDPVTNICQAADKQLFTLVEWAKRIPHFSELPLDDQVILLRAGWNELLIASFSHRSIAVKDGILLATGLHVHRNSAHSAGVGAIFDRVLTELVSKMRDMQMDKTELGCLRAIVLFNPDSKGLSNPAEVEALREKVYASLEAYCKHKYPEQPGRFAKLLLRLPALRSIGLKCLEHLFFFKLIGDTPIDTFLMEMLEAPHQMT
Chain of Glucocorticoid receptor (Homo sapiens) (P04150 whole entry, looked up): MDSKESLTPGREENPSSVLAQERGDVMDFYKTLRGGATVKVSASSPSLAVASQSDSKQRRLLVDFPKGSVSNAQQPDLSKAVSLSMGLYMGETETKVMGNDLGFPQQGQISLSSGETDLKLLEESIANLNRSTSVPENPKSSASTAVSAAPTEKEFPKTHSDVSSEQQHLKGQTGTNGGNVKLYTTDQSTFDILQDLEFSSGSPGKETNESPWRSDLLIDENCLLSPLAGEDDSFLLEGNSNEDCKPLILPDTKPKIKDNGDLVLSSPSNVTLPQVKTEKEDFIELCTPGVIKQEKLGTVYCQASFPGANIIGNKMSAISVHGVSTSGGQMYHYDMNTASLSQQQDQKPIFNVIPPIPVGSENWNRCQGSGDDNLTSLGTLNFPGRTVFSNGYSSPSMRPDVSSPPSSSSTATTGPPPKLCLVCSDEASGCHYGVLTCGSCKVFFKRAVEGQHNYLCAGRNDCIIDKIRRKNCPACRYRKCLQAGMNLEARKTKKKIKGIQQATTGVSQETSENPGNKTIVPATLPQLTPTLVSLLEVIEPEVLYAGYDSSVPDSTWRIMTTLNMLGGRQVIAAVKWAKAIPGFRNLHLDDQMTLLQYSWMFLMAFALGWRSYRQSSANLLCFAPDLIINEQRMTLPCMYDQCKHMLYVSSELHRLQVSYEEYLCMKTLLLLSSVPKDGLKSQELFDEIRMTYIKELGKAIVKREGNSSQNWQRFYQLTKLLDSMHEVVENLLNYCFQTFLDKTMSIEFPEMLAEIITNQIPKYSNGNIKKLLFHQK
Chain of Peroxisome proliferator-activated receptor gamma (Homo sapiens) (P37231 whole entry, looked up): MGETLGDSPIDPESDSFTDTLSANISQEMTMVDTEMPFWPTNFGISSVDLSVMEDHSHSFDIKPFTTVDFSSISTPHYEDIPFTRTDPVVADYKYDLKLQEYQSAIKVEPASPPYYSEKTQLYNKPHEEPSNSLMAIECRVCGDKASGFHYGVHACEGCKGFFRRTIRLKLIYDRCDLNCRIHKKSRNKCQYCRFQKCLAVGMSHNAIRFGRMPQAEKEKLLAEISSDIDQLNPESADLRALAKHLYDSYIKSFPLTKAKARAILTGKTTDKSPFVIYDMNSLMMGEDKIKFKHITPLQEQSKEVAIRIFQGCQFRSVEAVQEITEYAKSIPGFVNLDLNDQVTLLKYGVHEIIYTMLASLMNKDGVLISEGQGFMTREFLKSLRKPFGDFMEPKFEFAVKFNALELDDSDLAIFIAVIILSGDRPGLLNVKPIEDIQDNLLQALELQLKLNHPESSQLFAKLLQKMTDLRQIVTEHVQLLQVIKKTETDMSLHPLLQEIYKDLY
Chain of Thyroid hormone receptor beta (Homo sapiens) (P10828 whole entry, looked up): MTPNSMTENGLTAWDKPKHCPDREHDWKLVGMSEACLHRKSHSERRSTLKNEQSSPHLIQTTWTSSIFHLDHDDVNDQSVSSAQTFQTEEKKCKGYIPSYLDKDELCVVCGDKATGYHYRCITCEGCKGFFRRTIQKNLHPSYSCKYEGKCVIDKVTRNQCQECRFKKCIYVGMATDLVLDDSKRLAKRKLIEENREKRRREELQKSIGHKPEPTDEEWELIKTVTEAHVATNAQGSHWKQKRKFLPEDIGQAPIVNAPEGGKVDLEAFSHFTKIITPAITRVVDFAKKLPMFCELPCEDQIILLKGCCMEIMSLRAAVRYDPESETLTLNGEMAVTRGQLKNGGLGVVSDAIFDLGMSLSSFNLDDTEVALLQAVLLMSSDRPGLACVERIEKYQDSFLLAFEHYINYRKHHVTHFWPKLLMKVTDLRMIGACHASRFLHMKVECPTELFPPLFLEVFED
Chain of Estrogen receptor (Homo sapiens) (P03372 whole entry, looked up): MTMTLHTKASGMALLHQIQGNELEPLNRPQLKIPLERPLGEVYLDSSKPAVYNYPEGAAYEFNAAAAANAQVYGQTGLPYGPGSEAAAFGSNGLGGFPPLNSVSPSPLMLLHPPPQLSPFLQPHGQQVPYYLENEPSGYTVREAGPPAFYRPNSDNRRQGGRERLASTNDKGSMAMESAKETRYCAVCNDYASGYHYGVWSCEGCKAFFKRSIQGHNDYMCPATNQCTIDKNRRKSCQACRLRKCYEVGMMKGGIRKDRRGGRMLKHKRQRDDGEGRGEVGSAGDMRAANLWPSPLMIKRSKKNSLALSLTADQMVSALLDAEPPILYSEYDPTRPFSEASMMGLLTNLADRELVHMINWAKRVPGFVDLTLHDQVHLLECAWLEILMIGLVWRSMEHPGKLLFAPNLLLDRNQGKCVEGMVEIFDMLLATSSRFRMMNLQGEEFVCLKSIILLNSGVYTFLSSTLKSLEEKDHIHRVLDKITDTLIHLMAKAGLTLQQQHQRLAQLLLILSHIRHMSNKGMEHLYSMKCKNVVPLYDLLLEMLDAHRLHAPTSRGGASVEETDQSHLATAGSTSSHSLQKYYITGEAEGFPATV
Chain of Cytochrome P450 3A4 (Homo sapiens) (P08684 whole entry, looked up): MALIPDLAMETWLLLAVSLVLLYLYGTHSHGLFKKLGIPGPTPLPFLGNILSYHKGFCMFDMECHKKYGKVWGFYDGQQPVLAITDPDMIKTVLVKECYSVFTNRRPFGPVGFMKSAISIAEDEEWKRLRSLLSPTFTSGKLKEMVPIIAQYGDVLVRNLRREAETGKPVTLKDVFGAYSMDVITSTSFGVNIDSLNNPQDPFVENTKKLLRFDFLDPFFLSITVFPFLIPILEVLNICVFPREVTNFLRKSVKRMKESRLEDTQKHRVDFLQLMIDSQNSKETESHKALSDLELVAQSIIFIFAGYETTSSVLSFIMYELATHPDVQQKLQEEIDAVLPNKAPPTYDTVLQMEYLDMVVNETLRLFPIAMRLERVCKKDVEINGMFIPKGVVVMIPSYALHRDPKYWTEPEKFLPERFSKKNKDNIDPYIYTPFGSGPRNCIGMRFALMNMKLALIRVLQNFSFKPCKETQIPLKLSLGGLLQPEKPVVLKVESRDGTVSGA
Chain of Nuclear receptor subfamily 1 group I member 2 (Rattus norvegicus) (Q9R1A7 whole entry, looked up): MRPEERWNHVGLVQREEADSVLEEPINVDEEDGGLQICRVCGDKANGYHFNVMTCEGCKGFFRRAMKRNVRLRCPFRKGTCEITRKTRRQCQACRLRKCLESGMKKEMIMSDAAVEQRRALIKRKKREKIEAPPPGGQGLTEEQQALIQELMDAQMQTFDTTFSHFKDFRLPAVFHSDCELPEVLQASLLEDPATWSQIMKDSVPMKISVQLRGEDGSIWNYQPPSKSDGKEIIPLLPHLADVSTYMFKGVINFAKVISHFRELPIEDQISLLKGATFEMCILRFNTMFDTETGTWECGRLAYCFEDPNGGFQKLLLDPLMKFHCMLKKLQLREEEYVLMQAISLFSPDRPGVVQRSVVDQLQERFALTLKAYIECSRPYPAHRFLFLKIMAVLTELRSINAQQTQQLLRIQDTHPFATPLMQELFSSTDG
Chain of Nuclear receptor ROR-gamma (Homo sapiens) (P51449 whole entry, looked up): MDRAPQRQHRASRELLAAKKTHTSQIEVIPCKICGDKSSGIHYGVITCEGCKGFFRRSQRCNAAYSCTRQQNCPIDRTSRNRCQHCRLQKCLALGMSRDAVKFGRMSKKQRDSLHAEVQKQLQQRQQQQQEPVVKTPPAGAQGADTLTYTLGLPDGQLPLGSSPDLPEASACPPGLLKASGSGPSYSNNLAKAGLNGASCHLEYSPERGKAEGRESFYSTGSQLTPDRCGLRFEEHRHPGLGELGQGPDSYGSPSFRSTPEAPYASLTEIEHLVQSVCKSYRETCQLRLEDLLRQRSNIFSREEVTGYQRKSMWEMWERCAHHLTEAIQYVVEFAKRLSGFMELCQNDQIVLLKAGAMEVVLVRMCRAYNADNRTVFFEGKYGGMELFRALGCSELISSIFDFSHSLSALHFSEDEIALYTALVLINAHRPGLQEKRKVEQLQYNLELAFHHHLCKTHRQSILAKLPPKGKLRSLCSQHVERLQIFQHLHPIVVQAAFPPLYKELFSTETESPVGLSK

With `Nc1c(Cl)c(Cl)nc(C(=O)O)c1Cl`, the Potency entry in assay [1], in [2], in assay [3], in assay [4], in [5] and in assay [6] was “inactive” throughout. Further, the Potency entry in assay [7], in assay [8], in [10], in assay [12], in assay [17] and in assay [18] was “inactive” each time. Besides, the activation in assay [9] was -2.38% and -16.4% and -2.51%; in assay [14], -3.11% and -9.55% and -6.83%; in [16], 6.67% and 13.8% and 2.52%. In addition, the outcome in assay [11] and in [15] was inactive. For the same compound, in assay [13], the activity change % (negative = inhibition) was -17.9% and -15% and -2.55%. Further, in [19], the max response is -1% and -3.34% and -1.89%.

Take `O=C=NC1CCCCC1`: the Potency result in assay [1], in assay [2], in assay [3], in assay [4], in assay [5] and in assay [6] was “inactive” in each case. The Potency result in [7], in assay [8], in [20], in assay [10], in assay [12] and in assay [17] was “inactive” each time. For the same compound, the Potency result in [18] was “inactive”. In addition, the activation in assay [9] is 10.3%; in assay [14], -1.8% and -1.61%; in [16], 2.61% and 5.17%. The compound was classed as inactive in [11] and in [15]. The activity change % (negative = inhibition) in assay [13] is -8.25% and 2.05%.

Consider `CCCC(=O)Cl`, for which the Potency result in assay [1], in assay [2], in [3], in [4], in assay [5] and in assay [6] was “inactive” in each case. In addition, the Potency result in assay [7], in [8], in [20], in assay [10], in [12] and in assay [17] was “inactive” in each case. In addition, the Potency entry in assay [18] was “inactive”. For the same compound, the activation was 7.24% in [9], -0.024% in assay [14] and -2.02% in assay [16]. Further, the compound was called inactive in assay [11] and in assay [15]. In addition, the activity change % (negative = inhibition) in assay [13] is 3.8%. Further, in assay [19], the max response is -1.41%.

As for `C=CC(=O)OCC`, the Potency entry in assay [1], in assay [2], in [3], in assay [4], in assay [5] and in [6] was “inactive” throughout. Further, the Potency result in assay [7], in [8], in [20], in [10], in [12] and in [17] was “inactive” throughout. The Potency result in assay [18] was “inactive”. Further, the figures for the activation in [9] and in assay [16] were 2.08% and -0.74%, respectively. In addition, the call in assay [11] and in [15] was inactive. Also, in assay [13], the activity change % (negative = inhibition) is -5%. For the same compound, in assay [19], the max response is -4.65%.

As for `CCOP(=S)(OCC)Oc1ccc([N+](=O)[O-])cc1`, the Potency in [1] is 10 µM (active) and 5.01 µM (active). The Potency result in [2], in [3], in [4], in [5], in assay [6] and in assay [7] was “inactive” in each case. Moreover, the Potency result in [10], in [12], in assay [17] and in [18] was “inactive” in each case. Moreover, the activation is 1.36% and 0.403% and 5.24% in assay [9]; -1.79% and -1.31% and 2.7% in assay [14]; 8.97% in assay [16]. Further, the result in [11] and in assay [15] was inactive. Further, in assay [13], the activity change % (negative = inhibition) was 9.15% and -8.55%.

(Values after PubChem BioAssay (NCATS).)
